The source made the active and inactive calls.

Assay [1] is described as follows: small molecules captured by biotinylated probe aFSTL3 – biochemical, small-molecule microarray, fluorescence 635/667, stem cell growth factor project, primary screen (AID 1064).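 Also: measures binding of the biotinylated anti-FSTL3 antibody to printed compounds.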 The conditions noted are these: higher = more signal.
The nature of assay [2]: binders from COS7 lysate, DM2A8 probe, primary screen, torsin A project, cell lysate, small-molecule microarray, fluorescence 635/667 (AID 1065). The following applies: higher = more signal, COS7 lysate expressing mutant human TOR1A.
The nature of assay [3]: small molecules captured by biotinylated probe aFGF2 – biochemical, small-molecule microarray, fluorescence 635/667, stem cell growth factor project, primary screen (AID 1067).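 Also: measures binding of biotinylated aFGF2 protein to printed compounds on slides; z-score merges feature fluorescence and signal-to-noise across triplicate slides.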 The following applies: higher = more signal.
Assay [4] is described as follows: small molecules captured by biotinylated probe aFGF10 – biochemical, small-molecule microarray, fluorescence 635/667, stem cell growth factor project, primary screen (AID 1071).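 Also: score merges 667 nm spot intensity and signal to noise from triplicate slides.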 The conditions noted are these: higher = more signal.
The target of assay [5] is Neurogenic locus notch homolog protein 2 (Homo sapiens) (UniProt Q04721). Briefly: small molecules binding Notch2 protein – biochemical, small-molecule microarray, 635 nm fluorescence, stem cell growth factors, primary screen (AID 1073). The conditions noted are these: higher = more signal.
Chain of Neurogenic locus notch homolog protein 2 (Homo sapiens) (Q04721 whole entry, looked up, canonical isoform): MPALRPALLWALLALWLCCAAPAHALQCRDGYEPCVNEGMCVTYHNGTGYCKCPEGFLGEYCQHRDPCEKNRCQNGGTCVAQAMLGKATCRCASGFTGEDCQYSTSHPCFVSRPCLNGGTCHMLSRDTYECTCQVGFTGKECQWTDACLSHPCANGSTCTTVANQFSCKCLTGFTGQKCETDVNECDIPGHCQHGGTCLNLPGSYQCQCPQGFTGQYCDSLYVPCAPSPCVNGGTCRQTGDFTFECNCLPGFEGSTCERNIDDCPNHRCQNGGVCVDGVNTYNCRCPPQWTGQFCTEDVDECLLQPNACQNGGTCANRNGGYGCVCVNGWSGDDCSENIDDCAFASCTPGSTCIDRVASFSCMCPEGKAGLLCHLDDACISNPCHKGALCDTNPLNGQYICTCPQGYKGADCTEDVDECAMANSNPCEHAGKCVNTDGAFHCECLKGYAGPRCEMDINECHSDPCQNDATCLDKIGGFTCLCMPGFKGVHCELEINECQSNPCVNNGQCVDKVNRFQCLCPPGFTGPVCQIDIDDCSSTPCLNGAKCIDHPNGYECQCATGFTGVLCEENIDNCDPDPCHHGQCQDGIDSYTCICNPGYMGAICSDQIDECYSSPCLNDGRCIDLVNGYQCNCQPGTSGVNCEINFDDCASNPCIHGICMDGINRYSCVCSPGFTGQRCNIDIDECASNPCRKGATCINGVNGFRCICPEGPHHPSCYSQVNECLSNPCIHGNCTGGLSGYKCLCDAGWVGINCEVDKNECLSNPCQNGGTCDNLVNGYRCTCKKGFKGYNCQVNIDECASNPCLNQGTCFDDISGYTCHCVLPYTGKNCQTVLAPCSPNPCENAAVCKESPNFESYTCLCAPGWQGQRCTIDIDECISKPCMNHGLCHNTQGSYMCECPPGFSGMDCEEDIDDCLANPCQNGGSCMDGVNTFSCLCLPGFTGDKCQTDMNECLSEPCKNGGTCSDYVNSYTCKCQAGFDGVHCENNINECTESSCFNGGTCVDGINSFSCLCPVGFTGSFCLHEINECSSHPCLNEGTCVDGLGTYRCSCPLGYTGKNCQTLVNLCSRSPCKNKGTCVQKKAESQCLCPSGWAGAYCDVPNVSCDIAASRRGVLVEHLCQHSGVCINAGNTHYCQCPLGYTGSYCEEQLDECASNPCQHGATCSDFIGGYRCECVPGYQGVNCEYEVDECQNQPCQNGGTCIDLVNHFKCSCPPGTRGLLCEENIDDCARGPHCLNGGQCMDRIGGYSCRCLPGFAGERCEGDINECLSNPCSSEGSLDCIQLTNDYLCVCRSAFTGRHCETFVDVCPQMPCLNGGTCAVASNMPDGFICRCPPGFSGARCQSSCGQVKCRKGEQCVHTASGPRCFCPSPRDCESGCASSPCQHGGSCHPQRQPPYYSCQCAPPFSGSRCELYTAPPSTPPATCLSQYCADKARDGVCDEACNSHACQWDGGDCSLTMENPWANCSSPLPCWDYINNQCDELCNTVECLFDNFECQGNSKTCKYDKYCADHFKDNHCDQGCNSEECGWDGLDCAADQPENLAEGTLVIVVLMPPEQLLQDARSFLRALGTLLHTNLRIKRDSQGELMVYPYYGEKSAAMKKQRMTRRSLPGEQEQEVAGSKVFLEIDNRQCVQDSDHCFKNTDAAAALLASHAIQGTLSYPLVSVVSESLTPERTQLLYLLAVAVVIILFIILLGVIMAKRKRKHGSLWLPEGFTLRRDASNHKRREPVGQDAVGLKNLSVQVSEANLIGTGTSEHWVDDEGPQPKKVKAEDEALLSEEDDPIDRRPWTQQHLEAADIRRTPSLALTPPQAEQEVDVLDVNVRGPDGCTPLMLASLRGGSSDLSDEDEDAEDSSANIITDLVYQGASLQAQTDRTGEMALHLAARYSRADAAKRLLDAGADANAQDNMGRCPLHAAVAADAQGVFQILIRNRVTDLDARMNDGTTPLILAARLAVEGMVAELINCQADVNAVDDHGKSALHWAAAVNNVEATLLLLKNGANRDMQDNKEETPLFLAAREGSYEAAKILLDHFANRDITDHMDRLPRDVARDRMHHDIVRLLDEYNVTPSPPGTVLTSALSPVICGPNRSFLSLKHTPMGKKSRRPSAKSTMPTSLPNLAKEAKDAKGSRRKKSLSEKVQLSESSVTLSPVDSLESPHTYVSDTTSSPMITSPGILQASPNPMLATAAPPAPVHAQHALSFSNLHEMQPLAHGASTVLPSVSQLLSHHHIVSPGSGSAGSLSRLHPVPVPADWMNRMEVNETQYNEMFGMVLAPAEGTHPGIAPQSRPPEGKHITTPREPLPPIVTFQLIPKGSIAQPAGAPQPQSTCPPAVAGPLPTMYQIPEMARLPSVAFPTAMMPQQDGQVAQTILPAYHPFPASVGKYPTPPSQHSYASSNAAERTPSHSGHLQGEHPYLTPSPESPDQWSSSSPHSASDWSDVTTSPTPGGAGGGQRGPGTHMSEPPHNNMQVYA
Assay [6] has as its target Pro-neuregulin-1, membrane-bound isoform (Homo sapiens) (UniProt Q02297). Briefly: small molecules binding neuregulin-1 protein – biochemical, small-molecule microarray, fluorescence 635/667, psychiatric disease protein project, primary screen (AID 1075).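 Also: score combines 667 nm spot fluorescence with signal to noise.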 The following applies: NRG1 binding, 635 nm fluorescence, higher = more signal.
Assay [7] deals with Neuregulin-1 EGF-like domain. Briefly: small molecules binding NRG1 EGF domain – biochemical, small-molecule microarray, 635 nm fluorescence, primary screen (AID 1081).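 Also: binding of the protein to compounds printed on small-molecule microarray slides.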 The conditions noted are these: higher = more signal.
The nature of assay [8]: FRG1 expression reporter modulators in myotubes – cell-based, C2C12 myotubes, firefly/Renilla luciferase, luminescence, FRG1 inhibition for FSHD, primary screen (AID 1084). The following applies: FRG1 promoter luciferase, higher = more signal, called active from +8 up or from −8 down.
Assay [9] can be described thus: small molecules captured by biotinylated probe aFST – biochemical, small-molecule microarray, fluorescence 635/667, stem cell growth factor project, primary screen (AID 1086).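 Also: score merges 667 nm fluorescence with signal-to-noise of each printed compound spot.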 The following applies: higher = more signal.
A short description of assay [10]: binders of probe aHhip on microarray, primary screen, stem cell growth factor project, biochemical, small-molecule microarray, fluorescence 635/667 (AID 1087).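 Also: score merges spot fluorescence at 667nm with spot signal to noise ratio.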 The conditions noted are these: higher = more signal.
Assay [11] has as its system PRMT1 (protein arginine N-methyltransferase 1). As to the kind of experiment: small molecules binding arginine methyltransferase PRMT1 – biochemical, small-molecule microarray, 635 nm fluorescence, primary screen (AID 1088).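 Also: binding of Prmt1 protein to compounds spotted on small-molecule microarray slides.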 The following applies: higher = more signal.
Assay [12] can be described thus: growth effects on S. cerevisiae YJM789 – YJM789 clinical isolate, OD600, 24 h, basal, primary screen (AID 1089).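 Also: growth of clinical yeast isolate S. cerevisiae YJM 789 seeded 1000 cells per well; test concentration not given here.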 The following applies: higher = more signal, called active from +8 up or from −8 down.
Assay [13] is described as follows: S. pombe growth modifiers, basal conditions – strain 972, OD600, 24 h, no modulator, primary screen (AID 1090).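 Also: basal condition with compound alone and no growth modifier present; test concentration not given here.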 The conditions noted are these: S. pombe 972 growth, higher = more signal, called active from +8 up or from −8 down.
Assay [14] can be described thus: budding yeast growth modifiers under rapamycin – strain BY4716, OD600, 96 h, primary screen (AID 1091). Also: test concentration not given here. The conditions noted are these: S. cerevisiae BY4716 + rapamycin, higher = more signal, called active from +8 up or from −8 down.
Assay [15] has as its target Torsin-1A-interacting protein 2 (Homo sapiens) (UniProt Q8NFQ8). As to the kind of experiment: small molecules binding lysate-expressed LULL1 – cell lysate, human LULL1 lysate, 635/667 nm fluorescence, primary screen (AID 1092).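 Also: probe is lysate of COS7 cells overexpressing human LULL1; score merges per-feature 667 nm fluorescence with signal-to-noise.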 The conditions noted are these: small-molecule microarray, hLULL1 lysate binding, 635 nm fluorescence; higher = more signal.
Assay [16] is described as follows: optical density change of DRC41 E. coli – strain DRC41, OD650, 24 h, E. coli filamentation project, primary screen (AID 1093).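 Also: MC1000 strain lacking acrAB efflux and sulA so SOS filamentation is blocked; test concentration not given here.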 The following applies: E. coli DRC41 growth, higher = more signal, called active from +8 up or from −8 down.
Assay [17] is described as follows: probe aLefty2 binding to arrayed compounds – biochemical, biotinylated probe, 635/667 nm fluorescence, primary screen (AID 1094).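 Also: score merges spot fluorescence near 667 nm with spot signal-to-noise ratio.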 The conditions noted are these: small-molecule microarray, higher = more signal.
In assay [18] the test system is Noggin (protein binding on small-molecule microarray). As to the kind of experiment: small molecules binding Noggin protein – biochemical, 635/667 nm fluorescence, primary screen (AID 1095).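 Also: score merges 667 nm feature fluorescence with signal to noise over triplicate slides.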 The conditions noted are these: 635 nm fluorescence, higher = more signal.
Assay [19] addresses Neurogenic locus notch homolog protein 3 (Homo sapiens) (UniProt Q9UM47). As to the kind of experiment: small molecules binding NOTCH3 protein – biochemical, 635/667 nm fluorescence, primary screen (AID 1096). The conditions noted are these: small-molecule microarray, 635 nm fluorescence, higher = more signal.
Assay [20] is described as follows: probe aEGFR binding to arrayed compounds – biochemical, biotinylated probe, 635/667 nm fluorescence, primary screen (AID 1097).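 Also: probe is a biotinylated anti-EGFR antibody binding compounds printed on slides; score combines fluorescence near 667 nm and signal to noise of each spot.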 The following applies: small-molecule microarray, higher = more signal.

Chain of Torsin-1A-interacting protein 2 (Homo sapiens) (Q8NFQ8 whole entry, looked up): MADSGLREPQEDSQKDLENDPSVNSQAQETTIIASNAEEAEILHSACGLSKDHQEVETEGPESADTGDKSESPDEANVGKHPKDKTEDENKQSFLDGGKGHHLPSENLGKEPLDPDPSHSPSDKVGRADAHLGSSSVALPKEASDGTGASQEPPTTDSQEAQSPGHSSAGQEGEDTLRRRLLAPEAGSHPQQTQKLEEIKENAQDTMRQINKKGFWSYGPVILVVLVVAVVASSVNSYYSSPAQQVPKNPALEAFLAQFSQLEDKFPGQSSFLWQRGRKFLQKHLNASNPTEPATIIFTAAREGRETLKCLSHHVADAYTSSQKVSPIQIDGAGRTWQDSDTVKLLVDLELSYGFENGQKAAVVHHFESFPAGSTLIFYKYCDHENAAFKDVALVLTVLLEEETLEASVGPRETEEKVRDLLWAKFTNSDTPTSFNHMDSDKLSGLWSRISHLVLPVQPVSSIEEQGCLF
Chain of Pro-neuregulin-1, membrane-bound isoform (Homo sapiens) (Q02297 whole entry, looked up, the tested form may be a part, canonical isoform): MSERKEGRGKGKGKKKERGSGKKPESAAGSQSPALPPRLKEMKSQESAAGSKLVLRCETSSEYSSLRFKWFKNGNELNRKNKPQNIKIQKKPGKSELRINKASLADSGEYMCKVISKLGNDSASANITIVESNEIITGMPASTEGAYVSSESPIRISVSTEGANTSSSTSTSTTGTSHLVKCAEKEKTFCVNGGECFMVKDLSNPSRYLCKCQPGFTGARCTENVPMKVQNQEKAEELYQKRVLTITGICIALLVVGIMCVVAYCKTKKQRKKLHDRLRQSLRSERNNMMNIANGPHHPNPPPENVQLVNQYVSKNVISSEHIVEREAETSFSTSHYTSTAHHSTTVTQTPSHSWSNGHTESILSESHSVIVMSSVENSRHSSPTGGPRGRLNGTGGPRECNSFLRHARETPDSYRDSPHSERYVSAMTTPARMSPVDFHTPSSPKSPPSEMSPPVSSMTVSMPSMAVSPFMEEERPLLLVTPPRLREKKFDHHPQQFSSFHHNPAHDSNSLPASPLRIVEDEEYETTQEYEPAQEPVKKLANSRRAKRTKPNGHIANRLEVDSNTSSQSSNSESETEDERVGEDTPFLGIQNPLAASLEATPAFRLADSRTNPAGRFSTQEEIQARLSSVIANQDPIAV

On to `Cc1c(NC(=O)/C(C#N)=C/C=C/c2ccccc2[N+](=O)[O-])c(=O)n(-c2ccccc2)n1C`, for which the composite z-score in assay [1] is -0.0331; in assay [2], 0.563; in assay [3], 0.0415; in assay [4], 0.0448; in assay [5] it was 1.03; in assay [6], 1.1. Moreover, the composite z-score in assay [7] was 1.13; in assay [9] it was 0.334; in [10], 0.0352; in assay [11], 0.454; in [15] it was 1.85; in assay [17], -0.0124. Further, the composite z-score was 0.148 in [18], 0.945 in assay [19] and -0.0043 in [20]. Further, the z-score was -0.844 (inactive) in assay [8]; 0.218 (inactive) in assay [12]; -0.322 (inactive) in assay [13]; 0.477 (inactive) in assay [14]; 1.02 (inactive) in assay [16].

For `C[C@]1(C(=O)NC2CC2)c2ccccc2C(=O)N(Cc2ccc(OC(F)(F)F)cc2)[C@H]1c1ccc(CO)cc1`, the composite z-score in assay [1] is 0.652; in assay [2], 0.179; in assay [3] it was -0.0642; in [4] it was -0.366; in assay [5], -1.02; in assay [6], -0.47. Besides, the composite z-score was 0.745 in assay [7]; 0.0221 in assay [9]; -0.111 in assay [10]; -0.613 in assay [11]; 1.77 in [15]; -0.128 in assay [17]. The composite z-score in [18] is -0.221; in assay [19] it was -0.943; in assay [20] it was -0.169. Besides, the z-score in assay [8] was -1.68 (inactive); in assay [12], -0.352 (inactive); in assay [13] it was -0.0814 (inactive); in assay [14] it was -0.439 (inactive); in assay [16], 0.735 (inactive).

On to `COCCOC(=O)N1C(=O)[C@@]2(c3cc(C#Cc4ccc(OC)cc4)ccc31)[C@H](C(=O)N1CCCCCCC1)[C@H]1C(=O)O[C@H](c3ccccc3)[C@H](c3ccccc3)N1[C@@H]2c1ccc(O)cc1`, for which the composite z-score amounted to 2.75 in [1]; 0.294 in assay [2]; 0.125 in assay [3]; 0.479 in [4]; 0.565 in assay [5]; 0.114 in assay [6]. In addition, the composite z-score in assay [7] stood at 1.13; in [9], 2.06; in assay [10], 0.615; in [11], 1.47; in [15], 1.79; in assay [17], 0.834. Moreover, the composite z-score in [18] was 0.674; in [19], 0.709; in assay [20], 0.0577. Moreover, the z-score in assay [8] is 1.09 (inactive); in assay [12], -0.194 (inactive); in assay [13], 0.318 (inactive); in assay [14], 2.3 (inactive); in assay [16] it was 0.551 (inactive).

As for `COc1ccc(NN2C(C(O)c3ccccn3)C=CC3C(=O)N(C4CCCCC4)C(=O)C32)cc1` (stereo not given), the composite z-score in [1] was -0.218; in assay [2] it was -0.287; in [3], 0.0944; in assay [4], 0.467; in assay [5], 1.59; in assay [6] it was 1.36. The composite z-score in [7] was 1.17; in assay [9], 1.29; in assay [10], -0.152; in [11], 1.56; in [15], 3.26; in assay [17], 0.282. For the same compound, the composite z-score worked out at 0.05 in assay [18], 1.05 in assay [19] and 0.134 in assay [20]. Moreover, the z-score was 3.21 (inactive) in [8]; -0.199 (inactive) in [12]; -0.121 (inactive) in [13]; 0.151 (inactive) in assay [14]; 0.265 (inactive) in assay [16].
